Assay results reported in PubChem BioAssay AID2069 (Sanford-Burnham Center for Chemical Genomics, 2009).
Out of some 1,200 compounds screened, about 210 (18%) were called active. The list is a sample of the results. Values without a mark were called inactive. Cut-off read from the data, not from the text of the source: active = inhibition above about 30%; inactive = the rest.

Test: fluorescence readout artefact check – biochemical, HTRF, uHTS, artefact control for SUMOylation inhibitor project, confirmation (AID 2069)
Conditions: HTRF interference counterscreen, at 35 µM, hits give high values

Row | SMILES | inhibition
1 | COc1ccc(-c2nc3ccc([N+](=O)[O-])cc3[nH]2)cc1 | 23.2%
2 | O=C(N/N=C/c1ccc(-c2ccc(Cl)c(C(=O)O)c2)o1)c1cc2c(ccc3ccccc32)o1 | 50.7% (active)
3 | Nc1nc(-c2ccco2)c(-c2ccco2)s1 | -13.2%
4 | CCCCn1c(NS(=O)(=O)c2ccccc2)c(S(=O)(=O)c2ccc(C)cc2)c2nc3ccccc3nc21 | 16.1%
5 | CCOC(=O)C1CC(=O)c2cc(OC)c(OC)cc2C1 (configuration not stated) | -1.1%
6 | COc1ccc(S(=O)(=O)N(C)c2ccc(C(=O)NCc3ccccn3)cc2)cc1 | -4.1%
7 | COc1ccc(-n2c(NC(=O)c3ccco3)c(C#N)c3nc4ccccc4nc32)cc1 | 4.15%
8 | COc1cc(OC)c2c(O)c3c(c(-c4c5c(c(O)c6c(OC)cc(OC)cc46)CO[C@@H](C)[C@H]5O)c2c1)[C@H](O)[C@H](C)OC3 | 11%
9 | O=C(N/N=C/c1ccc(O)cc1O)C(=O)N/N=C/c1ccc(O)cc1O | 63.6% (active)
10 | Cc1c(C(=O)c2ccc(Cl)cc2[N+](=O)[O-])c2ccccn2c1CCC#N | 2.8%
11 | COc1cc(/C=C2/C(=O)N(c3ccc([N+](=O)[O-])cc3)N=C2N2CCOCC2)ccc1O | -19.4%
12 | Cc1cc(OC(C(=O)O)c2ccccc2)c2c(C)c(Cc3ccccc3)c(=O)oc2c1 (configuration not stated) | 21.4%
13 | COc1ccc(Cc2n[nH]c(=S)n2NC(=O)Nc2ccc(C)cc2)cc1 | 20.8%
14 | Cc1ccccc1N=Cc1cccc(O)c1O | -6.55%
15 | O=C1c2ccccc2C(=O)C12OC2c1ccc(Cl)cc1 (configuration not stated) | 4.4%
16 | O=C(O)c1cc(Cl)c(Cl)cc1C(=O)Nc1cccc2ncccc12 | 2.4%
17 | COc1ccc(NCc2cc3ccccc3[nH]c2=O)cc1 | 11.8%
18 | CN1CCc2cc3c(c4c2[C@H]1[C@H](O)c1ccccc1-4)OCO3 | 1.95%
19 | O=C(Nc1nnc(-c2ccccc2SCc2ccccc2F)s1)Nc1ccccc1F | 0.75%
20 | Cc1cccn2c(=O)c3cc(S(=O)(=O)c4ccccc4)c(=N)n(Cc4ccco4)c3nc12 | 5.25%
21 | COc1cc(/C=C(\C#N)C(=O)Nc2cccc(C(=O)O)c2)ccc1OCc1ccc(Cl)cc1 | 19.7%
22 | O=C(Nc1ccccc1-c1nc2ccccc2s1)c1cccnc1Cl | 64% (active)
23 | CC(=O)c1sc2nc(CSc3nnnn3-c3ccccc3)[nH]c(=O)c2c1C | 0.9%

Row | SMILES | inhibition
24 | O=C1Nc2ccc([N+](=O)[O-])cc2C1=Nc1cccc(CO)c1 | 3.75%
25 | O=c1c(-c2c(O)cc(O)c3c(=O)cc(-c4ccc(O)cc4)oc23)c(-c2ccc(O)cc2)oc2cc(O)cc(O)c12 | 35.6% (active)
26 | COc1ccc(-c2csc(NC(=S)NC(=O)/C=C/c3ccco3)n2)cc1OC | 10.6%
27 | Cc1nnc(Sc2cc(NCCCO)c([N+](=O)[O-])c3nonc23)s1 | -3.2%
28 | O=C(Nc1cccc2nsnc12)c1ccc(-c2cccc(Cl)c2)o1 | 25.9%
29 | COc1ccc(-c2nc(SCC(=O)Nc3cc(C)on3)n[nH]2)cc1 | 22.4%
30 | Cc1c(C(=O)O)c(C(=O)O)nc2ccc(N3CCOCC3)cc12 | 7.75%
31 | O=[N+]([O-])c1ccc(O)c(/C=N/NC(=S)Nc2ccc(Cl)cc2Cl)c1 | -23.9%
32 | CC(=O)OCCNc1cc(SCc2ccco2)c2nonc2c1[N+](=O)[O-] | -1.55%
33 | Cn1c2ccccc2c2cnn(CC(=O)Nc3ccc(Cl)cc3)c(=O)c21 | 15.8%
34 | CCCN(C(=O)c1cc2c(s1)CCC2)c1c(N)n(Cc2ccccc2)c(=O)[nH]c1=O | -3.9%
35 | Cc1oc2c(c(C)cc3oc(=O)c(CC(=O)N[C@@H](C)C(=O)O)c(C)c32)c1C | 53.8% (active)
36 | O=[N+]([O-])c1cc([N+](=O)[O-])c2nonc2c1Nc1ccc(O)cc1 | -10.7%
37 | N#Cc1c2nc3ccccc3nc2n2cc(NC(=O)c3ccc(F)cc3)ccc12 | 3%
38 | NS(=O)(=O)c1ccc(NC2=CC(=O)C(=O)c3ccccc32)cc1 | 9.2%
39 | CCc1ccc(S(=O)(=O)/N=C2\C=CC(=O)c3ccccc32)cc1 | 7.75%
40 | CC(NC(=O)OC(C)(C)C)C(=O)Oc1ccc2ccc(=O)oc2c1 (configuration not stated) | 25.8%
41 | O=C(c1csc(Nc2cccc3ccccc23)n1)N1CCCC1 | 23.1%
42 | Cc1c(CC(=O)O)c(=O)oc2c(C)c(OCc3ccc(F)cc3Cl)ccc12 | -7.8%
43 | CN(C)c1cc(N/N=C/c2ccccc2C(F)(F)F)nc(N(C)C)n1 | -2.9%
44 | CCN(CC)Cc1c(O)ccc2c(=O)c(Oc3ccccc3OC)coc12 | 42.6% (active)
45 | Cc1ccc(NC(=O)Cn2c(=O)oc3cc(S(=O)(=O)N4CCC(C)CC4)ccc32)cc1C | -3.55%
46 | O=C(Cc1ccccc1Cl)NC1(O)C(=O)c2ccccc2C1=O | -30.6%

Row | SMILES | inhibition
47 | CC(C)Cn1c(N)c(C(=O)NCC2CCCO2)c2nc3ccccc3nc21 (configuration not stated) | 34% (active)
48 | CC1CCCN(C2=C(NS(=O)(=O)c3ccc(Br)cc3)C(=O)c3ccccc3C2=O)C1 (configuration not stated) | -7.35%
49 | O=C(/C=C/c1ccco1)NC(=S)Nc1ccc(O)c(-c2nc3ccccc3s2)c1 | 9.4%
50 | Nc1ccc2nn(-c3cccc4ccccc34)nc2c1 | 64.5% (active)
51 | Nc1c(C(=O)NCc2ccco2)c2nc3ccccc3nc2n1CCc1ccccc1 | 11%
52 | N#Cc1c(-c2cccs2)nc(SCc2ccc(Cl)cc2)[nH]c1=O | 21.6%
53 | O=C(Nc1cccc2nsnc12)c1ccc(-c2ccc(Br)cc2)o1 | 22.6%
54 | Cc1c(NC(=S)N/N=C/c2cc([N+](=O)[O-])ccc2O)c(=O)n(-c2ccccc2)n1C | 11.2%
55 | O=c1c2ccccc2nc2n1CCC2 | 31.4% (active)
56 | c1coc(-c2nnc(-c3ccco3)nn2)c1 | 7.95%
57 | COc1cccc(OC)c1C(=O)N1CCNCC1 | -12.3%
58 | Oc1ccc(NCc2ccccc2OCc2ccccc2F)cc1 | -9.2%
59 | O=C(/C=C/c1ccco1)NC(=S)Nc1cc(-c2nc3ccccc3s2)ccc1Cl | 3.15%
60 | COc1ccc(/C=C(\C#N)C(=O)OCC(=O)NCc2ccccc2Cl)cc1 | 6.4%
61 | O=c1c(C(c2ccccc2)c2c(O)sc3ccccc3c2=O)c(O)sc2ccccc12 | 4.95%
62 | CCCCOc1ccc(/C=C/C(=O)Nc2ccc(C(N)=O)cc2)cc1 | 10.9%
63 | CCOC(=O)Cn1c2ccccc2c2nc3ccccc3nc21 | 25.7%
64 | Cc1nn(-c2ccccc2)c2sc(C(=O)NNC(=O)COc3ccccc3)cc12 | 10.2%
65 | COC(=O)c1ccccc1NC1=C/C(=N\S(=O)(=O)c2cccs2)c2ccccc2C1=O | 1.7%
66 | COc1cccc(Cn2cccc(NC(=O)NC3CCCCC3)c2=O)c1 | -4.4%
67 | O=C(/C=C\c1ccco1)c1ccc(NC(=O)c2ccco2)cc1 | 0.2%
68 | Oc1ccc(N=Cc2ccc(OCc3ccccc3)cc2)cc1 | -5.35%
69 | CC1N(C)c2cccc3cccc(c23)N1C | -9.25%

Row | SMILES | inhibition
70 | O=C(O)c1cccc([N+](=O)[O-])c1C(=O)Nc1cccc2ccccc12 | -3.8%
71 | C=CCOc1c(Br)cc(/C=C2\SC(=Nc3ccccc3)NC2=O)cc1OC | 9.1%
72 | CCCCNC(=O)Oc1c(Br)cc2sc(=O)oc2c1Br | 7.5%
73 | O=C1C(C2=NC(c3ccccn3)C3C(=O)N(c4ccc(Cl)cc4Cl)C(=O)C23)=C(O)c2ccccc21 (configuration not stated) | 2.95%
74 | Cc1cc(Br)ccc1-n1[nH]c(C)c(C=Nc2cccc3nsnc23)c1=O | 14.9%
75 | Cc1c(O)ccc2c(CC(=O)N[C@@H](Cc3ccc(O)cc3)C(=O)O)cc(=O)oc12 | 39.9% (active)
76 | O=c1[nH]cc(I)cc1I | -3.65%
77 | Cc1ccc(Cn2nnnc2CN2CCC(NC(=O)C(C)(C)C)CC2)cc1 | 5.15%
78 | Cn1c(=O)cc(C(=O)N/N=C/c2ccc(Cl)cc2)[nH]c1=O | -5.8%
79 | COc1ccccc1NC(=O)c1sc2ncn(CC(=O)Nc3ccccc3)c(=O)c2c1C | 4.35%
80 | CCc1cc(=O)oc2c3c(cc(OCC(=O)NCCCCCC(=O)O)c12)OC(C)(C)CC3 | 29.8%
81 | COc1ccc2[nH]c3c(=O)n(CCCC(=O)NC4CCC(C)CC4)c(=S)[nH]c3c2c1 (configuration not stated) | 6.2%
82 | Cc1cccc2c(N=Nc3ccc(S(=O)(=O)Nc4cccc(Cl)c4)cc3[N+](=O)[O-])c(O)[nH]c12 | -2.75%
83 | CC1=NN(c2ccc(C(=O)O)cc2)C(=O)/C1=C\c1ccc(OC(=O)c2cccs2)cc1 | 12.1%
84 | O=C(Cc1cc(=O)oc2cc(O)ccc12)NCC1CCC(C(=O)O)CC1 (configuration not stated) | 44.1% (active)
85 | COc1cc2cc(NC(C)=O)cc(NCc3ccccc3)c2cc1OC | -19.9%
86 | Oc1ccc(C=Nc2cccc3ccccc23)c(O)c1 | 0.55%
87 | CNS(=O)(=O)c1ccc2nc(NC(=O)/C=C/c3ccco3)sc2c1 | 25.6%
88 | N#CC(c1nc2ccccc2nc1N1CCCC1)S(=O)(=O)c1cccs1 (configuration not stated) | -0.1%
89 | S=C(Nc1ccc(Cl)cc1)Nc1cccc2cnccc12 | 1.3%
90 | CN(C)C=Nc1ccc2nn(-c3ccccc3)nc2c1 | 58.8% (active)
91 | O=[N+]([O-])c1cc(CN2CCN(c3cccc(C(F)(F)F)c3)CC2)c2cccnc2c1O | -18.5%
92 | COc1ccc(CN2C(=O)Cc3c2nc(N)c2c(N)nc(N4CCOCC4)c(C#N)c32)cc1 | 42.5% (active)
